The nature of assay [1]: qHTS assay to identify small molecule agonists of the sonic hedgehog signaling (Shh) pathway (AID 1259368; calls by dose curve;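 further: NIH/3T3-derived 3T3Gli1-Luc cells carrying a stable Gli1-driven firefly luciferase reporter; series mostly up to about 92 µM; nearly all actives have a fitted effect of over 15% in size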). The method, boiled down:
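Quantitative high-throughput format using a Gli1-driven firefly luciferase reporter line derived from NIH/3T3 cells. After a 24 hr compound treatment at 37 C and 5% CO2, luminescence reported Gli1 response element activity.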

A short description of assay [2]: qHTS assay to identify small molecule agonists of the androgen receptor (AR) signaling pathway in the presence of an antagonist - cell viability counter screen (AID 1259379). Further: nearly all actives have a fitted effect of over 25% in size. Further: potency means the concentration at half of the fitted maximal effect. In short, it runs like this: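 Nilutamide-containing (3.0uM final) MDA-kb2 cultures, 3,000 cells/well, were treated with compounds across 15 concentrations. After 16 hr at 37C with no CO2, cell viability was determined by CellTiter-Fluor fluorescence in the luciferase assay wells.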
On the technique in general: Quantitative high-throughput screening tests each substance at several concentrations.

The target of assay [3] is Androgen receptor (Homo sapiens) (UniProt P10275). Kind of assay: qHTS assay to identify small molecule agonists of the androgen receptor (AR) signaling pathway in the presence of an antagonist (AID 1259381; calls by dose curve; further: nearly all actives have a fitted effect of over 15% in size). The method, boiled down:
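Reporter-gene luminescence from MDA-kb2 cells exposed 16hr at 37C (0% CO2) to 15-point compound titrations with 3.0uM final nilutamide as AR antagonist.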

The nature of assay [4]: qHTS assay to identify small molecule antagonists of the estrogen receptor beta (ER-beta) signaling pathway - cell viability counter screen (AID 1259382). Further: series mostly up to about 92 µM; nearly all actives have a fitted effect of over 55% in size. The method, boiled down: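 Viability is scored by CellTiter-Glo luminescence (30 min, room temperature) in ER-beta-UAS-bla HEK293T wells already read for reporter fluorescence. Compound exposure lasts 16 hr at 37C alongside 1nM 17-beta-estradiol in charcoal-stripped serum medium.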

The target of assay [5] is Estrogen receptor (Homo sapiens) (UniProt P03372). Description: qHTS assay to identify small molecule agonists of the estrogen receptor alpha (ER-alpha) signaling pathway in the presence of an antagonist (AID 1259383; calls by dose curve; further: top concentration of the series differs between compounds; nearly all actives have a fitted effect of over 15% in size). In short, it runs like this:
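Readout was ERE-driven luciferase luminescence in VM7Luc4E2 cells, which express full-length ER-alpha endogenously. Compounds were tested at 15 concentrations for 22hr alongside 10.0nM ICI-182,780 (final concentration).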

Assay [6] in a line: qHTS assay to identify small molecule agonists or antagonists of the thyroid stimulating hormone receptor (TSHR) signaling pathway - wild type cell line counter screen (AID 1259384; calls by dose curve). The method, boiled down:
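Wild-type Hek293 cells, 800/well, 18 h at 37C, then compound with Ro20-1724 for 30 min RT. cAMP by HTRF (cAMP-d2/anti-cAMP cryptate), 1 h RT, fluorescence read. 15 concentrations, triplicates.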

Assay [7] has as its target Thyrotropin receptor (Homo sapiens) (UniProt P16473). Description: qHTS assay to identify small molecule antagonists of the thyroid stimulating hormone receptor (TSHR) signaling pathway (AID 1259385; calls by dose curve; further: nearly all actives have a fitted effect of over 20% in size). In short, it runs like this: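 TSHR-HEK293 cells (800/well) plated 18 h, then compounds with Ro20-1724 and TSH at 1.5 ng/mL final, 30 min at room temperature. cAMP quantified by HTRF (cAMP-d2/anti-cAMP-cryptate, 1 h); 15 concentrations in triplicate.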

Assay [8] in a line: qHTS assay to identify small molecule agonists of the estrogen receptor alpha (ER-alpha) signaling pathway in the presence of an antagonist - cell viability counter screen (AID 1259386).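 Further: cells exposed to compounds for 22 h at 37 °C before the viability read; nearly all actives have a fitted effect of over 30% in size.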 Further: potency means the concentration at half of the fitted maximal effect. In short, it runs like this: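 In this counter screen, compound effects on VM7Luc4E2 viability were tested in the presence of the antagonist ICI-182,780 at 10.0nM final. Compounds were dosed at 15 concentrations, exposure lasted 22hr, and the CellTiter-Fluor signal was read.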

The target in assay [9] is Progesterone receptor (Homo sapiens) (UniProt P06401). Description: qHTS assay to identify small molecule agonists of the progesterone receptor (PR) signaling pathway (AID 1346784; calls by dose curve; further: nearly all actives have a fitted effect of over 30% in size; further: potency means the concentration at half of the fitted maximal effect). In short, it runs like this: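 PR-UAS-bla HEK 293T cells carrying a UAS-driven beta-lactamase reporter were seeded in medium with 2% charcoal-stripped FBS, preincubated 6 hr at 37C, then exposed to compounds in DMSO for 16 hr; agonism was read by LiveBLAzer B/G FRET fluorescence.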

A short description of assay [10]: qHTS assay to identify small molecule antagonists of the progesterone receptor (PR) signaling pathway - cell viability counter screen (AID 1346798). Further: series mostly up to about 92 µM; nearly all actives have a fitted effect of over 50% in size. The method, boiled down:
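PR-UAS-bla HEK293T cells in medium with 2% charcoal-stripped FBS were treated with compounds plus R5020 for 16 hr at 37C. Cell viability was then read by CellTiter-Glo luminescence after 30 min at room temperature in the same wells.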

The nature of assay [11]: qHTS assay to identify small molecule antagonists of the TGF-beta/Smad signaling pathway - cell viability counter screen (AID 1346824). Further: nearly all actives have a fitted effect of over 50% in size. In short, it runs like this:
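SBE-bla HEK 293T cells, incubated overnight, then compound plus 0.25 ng/mL TGF-beta1 (stock added) for 5 hr at 37 C. Viability was read in the same wells by CellTiter-Glo luminescence after 30 min at room temperature.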

The nature of assay [12]: qHTS assay to identify small molecule agonists of the TGF-beta/Smad signaling pathway - cell viability counter screen (AID 1346829). Further: top concentration of the series differs between compounds; nearly all actives have a fitted effect of over 45% in size. The method, boiled down: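 HEK 293T SBE-bla line, 5 hr compound exposure at 37 C, multiplexed CellTiter-Glo viability read by luminescence.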
The nature of assay [13]: qHTS assay to identify small molecule agonists of the TGF-beta/Smad signaling pathway (AID 1346859; active means well fitted activation curve with a large enough effect in the signal ratio in the repeat runs, not every such curve was filed as active; the % refers to the signal ratio; further: series mostly up to about 77 µM). In short, it runs like this: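 HEK 293T cells stably carrying a beta-lactamase reporter driven by the Smad binding element were seeded overnight, exposed to DMSO-dissolved compounds for 5 hr at 37 C, 5% CO2, then loaded with FRET substrate for 2 hr at room temperature.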

The target in assay [14] is Thyrotropin-releasing hormone receptor (Homo sapiens) (UniProt P34981). Kind of assay: qHTS assay to identify small molecule antagonists of the thyrotropin-releasing hormone receptor (TRHR) signaling pathway (AID 1346877; active means well fitted inhibition curve with a large enough effect in the repeat runs, not every such curve was filed as active; further: series mostly up to about 51 µM). The method, boiled down:
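Kinetic fluorescence (3 min, 1 s resolution) following stimulation with TRH at 1 nM final; HEK293 cells bearing human TRHR; 5 min compound preincubation at RT; concentration-response over 15 points, triplicates.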

A short description of assay [15]: qHTS assay to identify small molecule agonists of the estrogen receptor beta (ER-beta) signaling pathway - cell viability counter screen (AID 1259380). Further: nearly all actives have a fitted effect of over 30% in size. Further: potency means the concentration at half of the fitted maximal effect. In short, it runs like this:
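Steps: plate ER-beta-UAS-bla HEK293T cells, rest 6 hr; add compounds in DMSO; incubate 16 hr at 37C, 5% CO2; add FRET substrate 2 hr; add CellTiter-Glo, wait 30 min at room temperature; read luminescence.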

Assay [16] in a line: qHTS assay to identify small molecule agonists of the progesterone receptor (PR) signaling pathway - cell viability counter screen (AID 1346799; calls by dose curve; further: nearly all actives have a fitted effect of over 45% in size). In short, it runs like this:
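PR-UAS-bla HEK293T cells, 3,000 per well in medium with 2% charcoal-stripped FBS, were preincubated 6 hr at 37C, then exposed to compounds for 16 hr; viability was read as CellTiter-Glo luminescence after 30 min at room temperature.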

Assay [17] deals with Progesterone receptor (Homo sapiens) (UniProt P06401). Description: qHTS assay to identify small molecule antagonists of the progesterone receptor (PR) signaling pathway (AID 1346795; active means well fitted inhibition curve with a large enough effect in the signal ratio in the repeat runs, not every such curve was filed as active; the % refers to the signal ratio; further: potency means the concentration at half of the fitted maximal effect). The method, boiled down: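 PR-UAS-bla HEK293T cells carrying a UAS-driven beta-lactamase reporter were plated in medium with 2% charcoal-stripped FBS and rested 6 hr at 37C. Compounds were added with 1 nM R5020 (final) for 16 hr, then FRET substrate loaded 2 hr at room temperature.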

Results filed as inconclusive are left out. Calls of active or inactive are those of the source. Unless noted, the call rests on the fitted dose curve; in most records, active means well fitted curve in the direction sought with a large enough effect in the repeat runs; inconclusive means weak or mixed curves; inactive means no such curve, though single readings can be large; an effect the other way counts as inactive or inconclusive.

Progesterone receptor (Homo sapiens), sequence (P06401 whole entry, looked up): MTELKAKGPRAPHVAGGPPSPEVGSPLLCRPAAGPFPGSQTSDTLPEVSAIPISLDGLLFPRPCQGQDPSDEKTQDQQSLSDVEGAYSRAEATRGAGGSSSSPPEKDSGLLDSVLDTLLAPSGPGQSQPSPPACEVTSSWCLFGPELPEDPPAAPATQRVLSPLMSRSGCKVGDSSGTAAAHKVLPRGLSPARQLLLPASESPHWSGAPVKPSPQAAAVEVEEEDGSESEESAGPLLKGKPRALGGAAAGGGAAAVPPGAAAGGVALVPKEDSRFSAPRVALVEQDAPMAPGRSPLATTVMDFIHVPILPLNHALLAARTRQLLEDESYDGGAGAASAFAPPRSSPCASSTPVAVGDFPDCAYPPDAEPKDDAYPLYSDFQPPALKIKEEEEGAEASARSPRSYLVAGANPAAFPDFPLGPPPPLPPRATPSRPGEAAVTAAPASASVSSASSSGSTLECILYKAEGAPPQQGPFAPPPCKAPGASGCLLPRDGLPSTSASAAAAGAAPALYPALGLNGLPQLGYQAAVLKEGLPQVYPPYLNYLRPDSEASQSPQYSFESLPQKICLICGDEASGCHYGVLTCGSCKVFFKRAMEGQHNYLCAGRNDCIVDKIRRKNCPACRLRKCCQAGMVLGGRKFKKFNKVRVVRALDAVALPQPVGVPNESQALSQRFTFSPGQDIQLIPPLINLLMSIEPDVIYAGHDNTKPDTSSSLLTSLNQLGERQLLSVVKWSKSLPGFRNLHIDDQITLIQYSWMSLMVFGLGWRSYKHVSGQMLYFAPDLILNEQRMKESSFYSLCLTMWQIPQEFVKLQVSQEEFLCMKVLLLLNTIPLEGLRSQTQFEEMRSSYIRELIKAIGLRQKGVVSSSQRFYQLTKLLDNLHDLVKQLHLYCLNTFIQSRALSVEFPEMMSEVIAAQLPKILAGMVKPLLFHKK
Estrogen receptor (Homo sapiens), sequence (P03372 whole entry, looked up): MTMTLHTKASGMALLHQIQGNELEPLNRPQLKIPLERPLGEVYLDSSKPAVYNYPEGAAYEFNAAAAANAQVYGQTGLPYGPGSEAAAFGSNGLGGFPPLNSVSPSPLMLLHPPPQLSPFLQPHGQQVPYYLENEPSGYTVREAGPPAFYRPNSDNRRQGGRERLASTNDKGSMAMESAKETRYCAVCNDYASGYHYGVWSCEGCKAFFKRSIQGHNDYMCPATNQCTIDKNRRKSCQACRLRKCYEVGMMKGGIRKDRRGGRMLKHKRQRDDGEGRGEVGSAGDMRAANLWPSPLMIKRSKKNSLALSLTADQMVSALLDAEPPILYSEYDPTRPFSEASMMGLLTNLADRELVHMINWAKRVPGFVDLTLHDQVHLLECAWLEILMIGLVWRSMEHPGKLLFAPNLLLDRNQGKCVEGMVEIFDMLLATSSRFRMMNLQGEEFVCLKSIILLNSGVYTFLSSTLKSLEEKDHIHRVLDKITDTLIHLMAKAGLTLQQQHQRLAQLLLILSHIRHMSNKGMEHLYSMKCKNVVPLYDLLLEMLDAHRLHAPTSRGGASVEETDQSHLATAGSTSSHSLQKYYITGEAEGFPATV
Thyrotropin receptor (Homo sapiens), sequence (P16473 whole entry, looked up): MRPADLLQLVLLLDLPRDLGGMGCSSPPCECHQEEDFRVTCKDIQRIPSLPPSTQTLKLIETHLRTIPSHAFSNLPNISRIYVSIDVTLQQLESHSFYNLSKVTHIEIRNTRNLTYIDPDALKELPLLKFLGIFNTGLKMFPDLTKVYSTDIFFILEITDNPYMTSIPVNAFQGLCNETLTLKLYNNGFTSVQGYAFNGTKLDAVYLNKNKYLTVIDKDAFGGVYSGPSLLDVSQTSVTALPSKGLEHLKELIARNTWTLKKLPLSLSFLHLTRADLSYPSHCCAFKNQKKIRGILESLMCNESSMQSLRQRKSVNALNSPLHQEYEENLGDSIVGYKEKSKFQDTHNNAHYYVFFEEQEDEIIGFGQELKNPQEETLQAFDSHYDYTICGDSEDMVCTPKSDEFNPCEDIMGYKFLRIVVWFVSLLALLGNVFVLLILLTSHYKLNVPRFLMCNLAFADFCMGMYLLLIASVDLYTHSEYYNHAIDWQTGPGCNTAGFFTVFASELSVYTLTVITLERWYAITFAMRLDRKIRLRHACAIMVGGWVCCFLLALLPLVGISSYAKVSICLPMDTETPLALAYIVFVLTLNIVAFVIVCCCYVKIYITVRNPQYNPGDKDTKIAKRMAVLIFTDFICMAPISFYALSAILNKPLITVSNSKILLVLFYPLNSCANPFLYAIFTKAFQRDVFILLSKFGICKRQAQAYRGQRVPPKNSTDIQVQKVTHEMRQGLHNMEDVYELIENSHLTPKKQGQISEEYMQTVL
Thyrotropin-releasing hormone receptor (Homo sapiens), sequence (P34981 whole entry, looked up): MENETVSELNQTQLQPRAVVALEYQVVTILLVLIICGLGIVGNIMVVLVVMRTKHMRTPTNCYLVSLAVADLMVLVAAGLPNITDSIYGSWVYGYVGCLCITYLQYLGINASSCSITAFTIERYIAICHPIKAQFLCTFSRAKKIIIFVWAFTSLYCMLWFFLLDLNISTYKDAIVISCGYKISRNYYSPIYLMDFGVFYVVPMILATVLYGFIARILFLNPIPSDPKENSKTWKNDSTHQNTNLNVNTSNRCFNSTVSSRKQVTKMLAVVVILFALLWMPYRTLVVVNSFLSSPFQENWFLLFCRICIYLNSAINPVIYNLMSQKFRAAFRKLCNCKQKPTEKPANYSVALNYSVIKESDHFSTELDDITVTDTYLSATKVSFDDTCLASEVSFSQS
Androgen receptor (Homo sapiens), sequence (P10275 whole entry, looked up): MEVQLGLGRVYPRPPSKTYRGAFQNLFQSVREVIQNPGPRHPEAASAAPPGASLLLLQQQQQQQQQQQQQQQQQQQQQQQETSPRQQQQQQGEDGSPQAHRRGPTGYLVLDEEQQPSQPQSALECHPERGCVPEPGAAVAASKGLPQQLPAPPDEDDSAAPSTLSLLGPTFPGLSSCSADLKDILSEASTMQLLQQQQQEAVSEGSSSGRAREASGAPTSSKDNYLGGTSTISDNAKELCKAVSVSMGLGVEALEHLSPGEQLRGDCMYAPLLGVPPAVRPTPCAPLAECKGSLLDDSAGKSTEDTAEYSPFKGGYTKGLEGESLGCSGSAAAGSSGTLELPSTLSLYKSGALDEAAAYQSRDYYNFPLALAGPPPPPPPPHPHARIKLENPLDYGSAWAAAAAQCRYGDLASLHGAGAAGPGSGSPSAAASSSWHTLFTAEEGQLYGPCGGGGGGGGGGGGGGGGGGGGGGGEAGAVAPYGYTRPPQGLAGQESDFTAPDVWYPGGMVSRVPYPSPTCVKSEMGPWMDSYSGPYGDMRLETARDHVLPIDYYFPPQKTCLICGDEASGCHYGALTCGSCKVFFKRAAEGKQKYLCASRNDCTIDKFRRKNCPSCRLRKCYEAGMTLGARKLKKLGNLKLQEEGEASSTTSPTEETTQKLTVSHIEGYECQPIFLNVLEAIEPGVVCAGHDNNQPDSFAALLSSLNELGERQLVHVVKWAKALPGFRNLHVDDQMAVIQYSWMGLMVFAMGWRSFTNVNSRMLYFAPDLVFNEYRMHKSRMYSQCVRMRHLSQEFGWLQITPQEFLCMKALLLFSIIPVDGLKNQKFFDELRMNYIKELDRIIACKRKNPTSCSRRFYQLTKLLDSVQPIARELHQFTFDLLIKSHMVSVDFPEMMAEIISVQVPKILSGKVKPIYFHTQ

For `O=C(N/N=C/c1ccc([N+](=O)[O-])o1)c1ccc(O)cc1`, the Potency entry in [1], in [3], in assay [4], in assay [5], in assay [7] and in assay [9] was “inactive” each time. In assay [10], the Potency entry is “inactive”. The figures for the Potency in assay [2] and in assay [8] were 11.9 µM (active) and 29.8 µM (active), respectively. The outcome in [6], in assay [11], in [12], in assay [13] and in [14] was inactive.

In the case of `CCCOc1ccc(S(=O)(=O)N2CCN(CC)CC2)cc1-c1nc2c(CC)n(Cc3ccccn3)nc2c(=O)[nH]1`, the Potency entry in assay [1], in [2], in assay [15], in assay [4], in assay [5] and in assay [8] was “inactive” each time. For the same molecule, the Potency result in [9] and in [16] was “inactive” throughout. The call in [6], in assay [11], in [12] and in [14] was inactive.

On to `CCCCCCCCCOC(C)=O`, for which the Potency entry in [1], in assay [2], in [15], in [4], in assay [5] and in assay [7] was “inactive” each time. The Potency result in assay [8], in assay [9], in assay [17], in assay [10] and in [16] was “inactive” in each case. The outcome in assay [6], in [11], in [12] and in [13] was inactive.

`CCCC1C(CC)=CC(CC)=CN1c1ccccc1` (configuration not stated): the Potency result in assay [1], in [15], in assay [4], in assay [7] and in assay [9] was “inactive” each time. Moreover, the figures for the Potency in assay [2] and in assay [17] were 48.6 µM (active) and 27.3 µM (active), respectively. Besides, the molecule was classed as inactive in [6], in assay [11], in assay [12] and in assay [13].

With `Cc1oc(C)c(C(=O)Nc2ccccc2)c1C`, the Potency result in assay [1], in assay [4], in [5], in [8], in assay [9] and in assay [10] was “inactive” throughout. The Potency result in [16] is “inactive”. Besides, the call in assay [13] and in [14] was inactive.

With `Cc1ccc(S)cc1`, the Potency entry in [1], in [2], in [4], in assay [5], in assay [7] and in assay [8] was “inactive” throughout. The Potency result in [9], in [17] and in assay [10] was “inactive” throughout. Further, the call in assay [6], in assay [11], in assay [12], in assay [13] and in assay [14] was inactive.

Regarding `CCN(Cc1cccc(S(=O)(=O)O)c1)c1ccc(C(=C2C=CC(=[N+](CC)Cc3cccc(S(=O)(=O)[O-])c3)C=C2)c2ccccc2)cc1`, the Potency result in assay [1], in [2], in [15], in [4], in assay [5] and in assay [7] was “inactive” each time. The Potency result in [8], in assay [9], in assay [17], in [10] and in assay [16] was “inactive” in each case. In addition, the molecule was called inactive in assay [6], in assay [11], in assay [12], in [13] and in [14].

With `CCCCC(=O)O[C@]1(C(=O)CO)[C@@H](C)C[C@H]2[C@@H]3CCC4=CC(=O)C=C[C@]4(C)[C@@]3(F)[C@@H](O)C[C@@]21C`, the Potency entry in [1], in assay [2], in [5], in assay [8], in assay [17] and in assay [16] was “inactive” throughout. Further, the results for the Potency in assay [15] and in assay [9] were 15.4 µM (active) and 0.0019 µM (active), respectively. Moreover, the outcome in assay [6], in [11] and in assay [12] was inactive.

The values are drawn from PubChem BioAssay (Tox21).
